Test results from PubChem BioAssay AID1578 (Sanford-Burnham Center for Chemical Genomics, 2009).
The campaign covered roughly 290,000 compounds. About 3,000 (1%) were called active. Only a selection was taken, and actives are over-represented in it overall. Unmarked numbers belong to inactive results. Cut-off read from the data, not from the text of the source: active = inhibition mostly above about 36% (no sharp cut-off); inactive = mostly below about 34%.

Assay: NOD1 signaling inhibitors, primary screen, cell-based, luminescence, uHTS (AID 1578);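 note: HEK-293T reporter cells stimulated with the NOD1 agonist gamma-tri-DAP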
Conditions: NOD1-driven NF-kB luciferase reporter cells, at 4 µM, hits give high values

Compound | inhibition
CCc1cc2c3c(c1)C1(C(=O)N3C(C)(C)C=C2C)C(C#N)=C(N)Oc2[nH]c(=O)[nH]c(=O)c21 (stereo not given) | 54.6% (active)
COc1ccc(NC(=O)c2cc(S(=O)(=O)N(Cc3ccccc3)c3ccccc3)ccc2Cl)cn1 | 10.8%
COC(=O)C1CCN(C(=O)C2CCC(=O)N(CCc3cccc(F)c3)C2)CC1 (stereo not given) | -26.6%
COc1ccc(C(=O)NCc2nnc(SCC(=O)NCCc3ccccc3)o2)cc1 | -16.6%
O=C1c2ccccc2N2C(=O)c3ccccc3[C@H]2N1c1ccccc1 | -14.4%
O=C(O)CSCC(=O)N1CCc2c([nH]c3ccccc23)C1C(F)(F)F (stereo not given) | -8.5%
O=C1/C(=C/c2cccnc2)CC/C1=C\c1cccnc1 | 5.4%
COc1cc(OC)c(OC)cc1/C=C1\CCC(C2CCCC2)C1=O (stereo not given) | -28.9%
CC(C)NC(=O)CCCc1c[nH]c2ccccc12 | -33%
O=C(Cc1ccccc1)c1ccc2c(c1)OCCO2 | -43.1%
O=C(O)CCc1cc(I)c(Oc2ccc(O)c(I)c2)c(I)c1 | 51.7% (active)
CCCc1sc(N/N=C/c2ccccn2)nc1-c1ccc(Br)cc1 | -37.7%
CCN(CC(=O)NC1CCS(=O)(=O)C1)S(=O)(=O)c1ccc(F)cc1 (stereo not given) | 25.9%
COc1ccc(-n2c(C)cc(/C=C3\SC(=S)NC3=O)c2C)cc1 | -70.7%
CNc1ccccc1C(C)(C)c1cc(-c2cccc(Br)c2)no1 | 18.9%
COc1ccc(/C=N/Nc2ncccc2[N+](=O)[O-])c(OC)c1 | -42.4%
COc1cccc(/C=C2\SC(=S)N(CCCC(=O)Nc3cc(C)on3)C2=O)c1 | -22.5%
Cc1nc2ccccc2c(=O)n1N | -11.6%
O=C(NCC1CCCO1)c1cccc(Oc2ccc([N+](=O)[O-])cc2)c1 (stereo not given) | -20.6%
CN(CC(=O)Nc1ccc(Cl)c(C(F)(F)F)c1)C(=O)CC1Sc2ccccc2NC1=O (stereo not given) | -18.8%
CC(C)(C)c1ccc(NC(=O)N2CCN(c3ccc([N+](=O)[O-])cn3)CC2)cc1 | 29.4% (active)
O=C(CSc1nnc(CNC(=O)c2c(F)cccc2F)o1)NCc1ccccc1 | -29.1%
Cc1ccc(C)c(NC(=O)COC(=O)c2cccc3c2C(=O)c2ccccc2C3=O)c1 | 16.2%
CCN(CCCNC(=O)CN1C(=O)COc2ccccc21)c1cccc(C)c1 | 14.9%
O=C(O)CCCC(=O)Nc1ccc(Oc2ncnc3cc(Cl)ccc23)nc1 | -10.7%

Compound | inhibition
N#Cc1ccccc1NC(=O)c1ccc2c(Cl)c3c(nc2c1)CCCC3 | 66.5% (active)
CCCC(=O)NCC(c1cccs1)S(=O)(=O)c1ccc(Cl)cc1 (stereo not given) | -18%
O=S(=O)(O)c1ccc(N=NNc2ccc(Br)cc2)cc1 | -12.1%
Cc1cccc(N=C2NN=C(c3ccc4c(c3)OCCO4)CS2)c1 | -35.2%
CC1=C(C(=O)OCc2ccccc2)C(c2ccc(Cl)cc2)NC(=O)N1C (stereo not given) | -1.2%
N=C(N)N=Nc1c(O)[nH]c2ccc(Br)cc12 | -31.8%
c1ccc2c(c1)N1CCCN=C1N2CCN1CCCCC1 | -32.5%
COc1ccc(-n2c(C)c(C(C)=O)c(C(C)=O)c2C)cc1OC | -0.8%
Cn1c(-c2ccc(F)cc2)cnc1SCC(=O)N1CCCCC1 | -31.8%
COc1ccccc1N(C(=O)c1ccco1)C(C(=O)NC1CCCC1)c1ccc(N2CCOCC2)cc1 (stereo not given) | 37.6%
CCOc1ccc2nc(C)cc(Nc3ccc(N4CCOCC4)cc3)c2c1 | -31.4%
COc1cccc2c1-c1c(O)cccc1C2=O | -18.2%
O=c1[nH]cnc2c1sc1nc(-c3ccccc3)c3c(c12)CCCC3 | 34.8%
CCc1c(C)nc(SCC(=O)N2CCCCC2CC)[nH]c1=O (stereo not given) | -11.1%
CC(C)(C)NC(=S)N/N=C/c1cccnc1 | -10.2%
O=C(Cc1ccc(-n2c(=O)c3ccccc3n(Cc3cccc([N+](=O)[O-])c3)c2=O)cc1)NCC1CCCO1 (stereo not given) | 5.4%
Clc1ccc2c(NCc3ccco3)ncnc2c1 | 16.7%
CCN(CC)C(=O)c1oc2ccc(S(=O)(=O)N3CCCCCC3)cc2c1C | 20.9%
CN(C(=O)Nc1ccccc1)C1CCCc2ccccc21 (stereo not given) | -3.4%
CC(=O)c1ccccc1C(=O)NCc1cccnc1 | -9.2%
CCOC(=O)N1CCN(c2cc(=O)n(Cc3ccc(F)cc3)c(=O)[nH]2)CC1 | -37.3%
Cn1cnnc1SCc1ccc(C#N)cc1Cl | -35.4%
COc1ccc(-c2onc(C)c2C)cc1S(=O)(=O)NCCc1ccco1 | 2.5%
COc1ccccc1C(=O)NC(=S)Nc1ccc2[nH]c(=O)[nH]c2c1 | -36.5%
COC(=O)c1ccc(CSc2cc(C)c3cccc(C)c3n2)o1 | -10.2%

Compound | inhibition
C(=N\Nc1ccccn1)/c1c[nH]c2ccccc12 | 10.9%
COC(=O)c1cn(-c2ccccc2)nc1-c1ccccc1 | -4.9%
CN(C)S(=O)(=O)c1cccc(C(=O)Nc2ccccc2)c1 | -30.7%
O=C(c1ccc(F)cc1)C(CN1CCOCC1)c1ccccc1 (stereo not given) | 67.3% (active)
O=C(CC1C(=O)NCCN1Cc1cccc(F)c1)NC1CCC1 (stereo not given) | -28.3%
O=C(Nc1ccc(OCC(F)(F)C(F)F)cc1)c1ccncc1 | -18.2%
CC(C)(C)N1CC(COc2ccccc2)OC1=O (stereo not given) | -21.9%
OCCC1CN(Cc2cccc3nonc23)CCN1C1CCCCC1 (stereo not given) | -25.9%
COC(=O)c1ccc(CC(=O)c2nc3ccccc3s2)cc1 | -21.3%
CC1(C)CC(=O)C(C(c2ccccc2F)C2C(=O)CC(C)(C)CC2=O)C(=O)C1 | 0.7%
O=[N+]([O-])c1cc(/C=N/n2c(-c3cccnc3)n[nH]c2=S)ccc1Cl | -11.7%
COc1ccc(C(=O)/C=C/C(=O)N(CC(=O)NC2CCCCC2)Cc2cccs2)c(O)c1 | 36.2%
CCc1ccc(-n2cccc2/C=C2/C(=N)N3C(=NC2=O)SN=C3S(C)(=O)=O)cc1 | 1.2%
CC1CCc2c(sc3ncnc(N4CCOCC4)c23)C1 (stereo not given) | -28.8%
Cc1ccc(COc2ccc(-c3nnco3)cc2)cc1 | -12.2%
CC(C)N(C(=O)CSc1nnc(NC(=O)C2CCC2)s1)C(C)C | -7.8%
Cc1cc(C)n(-c2ccc(C(=O)Nc3sccc3C(N)=O)cc2)n1 | -77.9%
Fc1ccc(NC(=S)Nc2ccc(F)c(Cl)c2)cc1Cl | 74.1% (active)
COc1cc(NC(=O)COc2ccc(Cl)cc2)ccc1-c1cc2ccccc2oc1=O | 12.1%
CCc1nccn1S(=O)(=O)c1cc(OC)c(Cl)cc1OC | -4.5%
COc1ccc(NC(=O)NNC(=O)c2ccc(-c3ccccc3)cc2)cc1 | -26.8%
COC(=O)c1ccccc1NC(=O)C(C)n1nc(C)c2c(C)n(-c3ccccc3)nc2c1=O (stereo not given) | 7.4%
C=CCN1C(=O)C(CC(=O)O)SC1=Nc1ccc(C)cc1 (stereo not given) | -23.8%
N#CCn1cnc2sc(-c3ccccc3)cc2c1=O | -27.8%
CCCCc1ccc(NC(=O)C(=O)NCCN2CCN(C(=O)c3ccc([N+](=O)[O-])cc3)CC2)cc1 | 0.1%

Compound | inhibition
CC(C)CC(=O)NC(C)C(c1cccs1)N1CCOCC1 (stereo not given) | -10.9%
CC(=O)c1cccc(NC(=O)N2CCCCCC2)c1 | -8.3%
CCOC(=O)c1c(C)oc2c1c(C=NCCO)c(O)c1ccccc12 | -37.2%
Cc1ccc(NC(=O)CN(C)C(=O)Cc2c(Cl)cccc2Cl)cc1 | -9.1%
CC1(C)CC(N2CCCC2)=CC(=[N+]2CCCCC2)C1 | -30.9%
CCC(C)(C(=O)NC1CCCCC1)N(C(=O)CC1NC(=O)NC1=O)c1c(C)n(C)n(-c2ccccc2)c1=O (stereo not given) | -11.2%
O=S(=O)(NC1CCCC1)c1cccc(-c2nnc(-c3ccccc3)o2)c1 | -5.3%
COc1cc(/C=N/Nc2ccccn2)cc(OC)c1O | 46.4% (active)
O=C(COn1nnc2ccc(C(F)(F)F)cc21)Nc1nnc(-c2ccccc2)o1 | 67.4% (active)
Clc1ccc(-c2nn3c(-c4ccncc4)nnc3s2)c(Cl)c1 | 59% (active)
COc1ccc(/C=N/Nc2ccccn2)cc1OC | 1.4%
O=C(COC(=O)CCSc1ccccc1)Nc1ccc(F)cc1Cl | -14%
O=C(CSc1ncccc1C(=O)O)NC12CC3CC(CC(C3)C1)C2 | -37.8%
O=C(CC(CC(=O)c1ccccc1)c1ccccc1)c1ccccc1 | -4.1%
Nc1c(N2CCCCC2)c2ccccc2oc1=O | -15%
Cc1nc(NC(=O)c2ccccc2)sc1C | -84.9%
C[n+]1cn(/N=C/c2ccccc2)c2ccccc21 | 75.1% (active)
COc1ccc(OC)c(-n2nnnc2SCC(=O)N2CCN(C(=O)c3ccco3)CC2)c1 | -16.1%
O=C(N/N=C\c1cccc([N+](=O)[O-])c1O)C1COc2ccccc2O1 (stereo not given) | -14.4%
C=C(C)Cc1c(C)c(C#N)c2[nH]c3ccccc3n2c1=O | 19.2%
Cc1ccc(S(=O)(=O)N/N=C/c2ccccc2O)cc1 | -2.2%
Nc1ccc(S(=O)(=O)Nc2nccc(/C=C/c3ccc([N+](=O)[O-])cc3)n2)cc1 | 14%
CN=C1SC(CC(=O)Nc2ccccc2F)C(=O)N1/N=C/c1ccc(O)c(OC)c1 (stereo not given) | 47.1% (active)
Cc1cccc(/N=C/c2c(O)ccc3oc4c(c23)CCCC4)n1 | 3.8%
CC(C)(C)C1=C(C#N)C(c2cccnc2)C(C#N)=C(N)O1 (stereo not given) | 19.8%
